Results: the supplement of paper PMC11732987, “Enantioselective OTUD7B fragment discovery through chemoproteomics screening and high-throughput optimisation” (Communications Chemistry, 2025)

How the values were obtained:
Experiment in all cases: log2 ratio of Biotin-Ahx-Ub-VS probe labelling (fragment/DMSO); higher = less target engagement (more negative = stronger competition), active = hit call of the paper (q ≤ 0.05, log2 ratio ≤ -1)
Details in all cases: compound concentration: 200 uM; treatment time: 3 h
[1] = biological target: T1, USP42 (UniProt Q9H9J4)
T1 sequence (whole entry): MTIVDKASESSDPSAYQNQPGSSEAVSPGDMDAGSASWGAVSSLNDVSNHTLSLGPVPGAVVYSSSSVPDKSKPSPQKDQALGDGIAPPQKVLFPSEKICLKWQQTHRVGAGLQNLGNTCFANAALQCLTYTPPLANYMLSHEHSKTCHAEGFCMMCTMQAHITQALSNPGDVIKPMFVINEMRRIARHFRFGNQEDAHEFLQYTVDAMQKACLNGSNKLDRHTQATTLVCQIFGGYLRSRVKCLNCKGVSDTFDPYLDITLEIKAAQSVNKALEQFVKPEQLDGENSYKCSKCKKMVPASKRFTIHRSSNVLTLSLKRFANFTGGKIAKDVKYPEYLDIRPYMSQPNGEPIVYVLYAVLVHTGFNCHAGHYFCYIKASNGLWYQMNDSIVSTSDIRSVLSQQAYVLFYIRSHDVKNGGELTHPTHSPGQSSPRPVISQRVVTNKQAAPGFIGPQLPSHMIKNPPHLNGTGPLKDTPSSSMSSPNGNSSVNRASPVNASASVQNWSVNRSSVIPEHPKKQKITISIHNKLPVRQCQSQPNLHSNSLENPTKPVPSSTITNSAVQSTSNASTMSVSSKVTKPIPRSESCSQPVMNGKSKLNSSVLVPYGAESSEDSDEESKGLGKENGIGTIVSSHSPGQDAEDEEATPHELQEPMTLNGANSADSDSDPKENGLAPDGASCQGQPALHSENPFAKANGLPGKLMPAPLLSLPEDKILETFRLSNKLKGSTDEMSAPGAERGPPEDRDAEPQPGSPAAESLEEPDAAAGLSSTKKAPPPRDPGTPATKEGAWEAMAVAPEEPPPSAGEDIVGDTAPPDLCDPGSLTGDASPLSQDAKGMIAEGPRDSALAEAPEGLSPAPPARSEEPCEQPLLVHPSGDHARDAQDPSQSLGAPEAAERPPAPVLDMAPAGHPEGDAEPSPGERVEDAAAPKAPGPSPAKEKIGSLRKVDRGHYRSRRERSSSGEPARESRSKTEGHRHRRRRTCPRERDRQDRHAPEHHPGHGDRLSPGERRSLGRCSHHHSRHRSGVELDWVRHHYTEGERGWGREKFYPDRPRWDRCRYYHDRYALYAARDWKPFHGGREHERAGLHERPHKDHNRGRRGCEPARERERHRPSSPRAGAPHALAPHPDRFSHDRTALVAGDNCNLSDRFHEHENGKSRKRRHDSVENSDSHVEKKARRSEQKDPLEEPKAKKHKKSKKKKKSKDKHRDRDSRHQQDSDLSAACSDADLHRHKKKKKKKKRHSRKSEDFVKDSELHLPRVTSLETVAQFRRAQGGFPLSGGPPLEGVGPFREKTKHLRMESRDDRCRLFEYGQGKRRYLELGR
Method in brief: (§1)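 The table lists average log2 ratios of fragment over vehicle, from an unpaired t-test on global-median-normalised Spectronaut label-free quantities. Proteins with ≥2 unique peptides were used. Samples were HEK293T lysate (495 µg) treated in triplicate with fragment at 200 µM or vehicle for 3 h, then with Biotin-Ahx-Ub-VS (0.5 µM final) for 1 h, with labelled DUBs NeutrAvidin-enriched and run by diaPASEF LC-MS/MS.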

[2] = biological target: USP46 (UniProt P62068)
USP46, sequence (P62068 whole entry): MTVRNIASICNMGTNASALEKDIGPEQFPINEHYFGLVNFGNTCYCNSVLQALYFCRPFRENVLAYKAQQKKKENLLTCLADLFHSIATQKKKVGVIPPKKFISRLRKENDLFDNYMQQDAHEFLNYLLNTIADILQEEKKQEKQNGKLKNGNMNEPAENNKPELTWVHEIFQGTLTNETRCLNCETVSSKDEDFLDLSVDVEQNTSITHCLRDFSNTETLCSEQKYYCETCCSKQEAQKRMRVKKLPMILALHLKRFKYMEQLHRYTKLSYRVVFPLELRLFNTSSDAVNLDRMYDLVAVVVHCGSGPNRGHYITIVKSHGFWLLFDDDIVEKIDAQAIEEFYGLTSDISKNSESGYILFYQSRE
Method in brief: as §1

[3] = biological target: T2, USP47 (UniProt Q96K76)
T2 sequence (whole entry): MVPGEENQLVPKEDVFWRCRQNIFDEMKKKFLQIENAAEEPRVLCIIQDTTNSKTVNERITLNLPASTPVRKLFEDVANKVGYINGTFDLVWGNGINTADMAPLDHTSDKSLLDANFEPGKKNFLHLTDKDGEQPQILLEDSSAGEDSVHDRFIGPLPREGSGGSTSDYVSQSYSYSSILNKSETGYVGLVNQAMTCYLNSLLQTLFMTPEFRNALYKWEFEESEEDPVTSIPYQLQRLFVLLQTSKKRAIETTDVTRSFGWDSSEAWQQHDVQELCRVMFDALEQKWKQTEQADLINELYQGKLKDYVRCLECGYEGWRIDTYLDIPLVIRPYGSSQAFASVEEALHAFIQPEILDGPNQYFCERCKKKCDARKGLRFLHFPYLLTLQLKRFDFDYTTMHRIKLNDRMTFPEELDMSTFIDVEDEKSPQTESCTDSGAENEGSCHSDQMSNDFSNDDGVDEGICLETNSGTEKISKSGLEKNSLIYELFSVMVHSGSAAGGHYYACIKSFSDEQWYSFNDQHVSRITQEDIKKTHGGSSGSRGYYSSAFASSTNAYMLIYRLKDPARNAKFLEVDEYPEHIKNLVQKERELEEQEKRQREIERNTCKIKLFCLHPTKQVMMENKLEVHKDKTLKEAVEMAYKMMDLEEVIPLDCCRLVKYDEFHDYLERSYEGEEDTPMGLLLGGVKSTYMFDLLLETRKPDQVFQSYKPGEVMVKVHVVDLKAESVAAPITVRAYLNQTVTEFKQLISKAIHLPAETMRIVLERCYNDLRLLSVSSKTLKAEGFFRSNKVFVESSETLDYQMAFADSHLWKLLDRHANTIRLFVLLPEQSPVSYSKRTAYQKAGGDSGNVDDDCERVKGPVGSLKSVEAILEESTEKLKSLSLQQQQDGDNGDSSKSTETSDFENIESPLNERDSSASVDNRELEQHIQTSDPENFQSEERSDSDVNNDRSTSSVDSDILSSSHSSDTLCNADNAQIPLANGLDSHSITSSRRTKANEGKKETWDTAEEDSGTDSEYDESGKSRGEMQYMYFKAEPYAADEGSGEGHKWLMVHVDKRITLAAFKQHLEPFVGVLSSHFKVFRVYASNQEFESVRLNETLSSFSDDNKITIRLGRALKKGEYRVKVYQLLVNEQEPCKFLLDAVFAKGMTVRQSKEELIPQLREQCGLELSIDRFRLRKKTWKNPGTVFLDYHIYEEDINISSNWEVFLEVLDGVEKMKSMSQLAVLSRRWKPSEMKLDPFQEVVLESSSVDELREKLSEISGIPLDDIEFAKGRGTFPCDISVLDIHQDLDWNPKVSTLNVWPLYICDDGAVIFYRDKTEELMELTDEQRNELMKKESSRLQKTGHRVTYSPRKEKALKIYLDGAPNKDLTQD
Method in brief: as §1

[4] = biological target: T3, USP48 (UniProt Q86UV5)
T3 sequence (whole entry): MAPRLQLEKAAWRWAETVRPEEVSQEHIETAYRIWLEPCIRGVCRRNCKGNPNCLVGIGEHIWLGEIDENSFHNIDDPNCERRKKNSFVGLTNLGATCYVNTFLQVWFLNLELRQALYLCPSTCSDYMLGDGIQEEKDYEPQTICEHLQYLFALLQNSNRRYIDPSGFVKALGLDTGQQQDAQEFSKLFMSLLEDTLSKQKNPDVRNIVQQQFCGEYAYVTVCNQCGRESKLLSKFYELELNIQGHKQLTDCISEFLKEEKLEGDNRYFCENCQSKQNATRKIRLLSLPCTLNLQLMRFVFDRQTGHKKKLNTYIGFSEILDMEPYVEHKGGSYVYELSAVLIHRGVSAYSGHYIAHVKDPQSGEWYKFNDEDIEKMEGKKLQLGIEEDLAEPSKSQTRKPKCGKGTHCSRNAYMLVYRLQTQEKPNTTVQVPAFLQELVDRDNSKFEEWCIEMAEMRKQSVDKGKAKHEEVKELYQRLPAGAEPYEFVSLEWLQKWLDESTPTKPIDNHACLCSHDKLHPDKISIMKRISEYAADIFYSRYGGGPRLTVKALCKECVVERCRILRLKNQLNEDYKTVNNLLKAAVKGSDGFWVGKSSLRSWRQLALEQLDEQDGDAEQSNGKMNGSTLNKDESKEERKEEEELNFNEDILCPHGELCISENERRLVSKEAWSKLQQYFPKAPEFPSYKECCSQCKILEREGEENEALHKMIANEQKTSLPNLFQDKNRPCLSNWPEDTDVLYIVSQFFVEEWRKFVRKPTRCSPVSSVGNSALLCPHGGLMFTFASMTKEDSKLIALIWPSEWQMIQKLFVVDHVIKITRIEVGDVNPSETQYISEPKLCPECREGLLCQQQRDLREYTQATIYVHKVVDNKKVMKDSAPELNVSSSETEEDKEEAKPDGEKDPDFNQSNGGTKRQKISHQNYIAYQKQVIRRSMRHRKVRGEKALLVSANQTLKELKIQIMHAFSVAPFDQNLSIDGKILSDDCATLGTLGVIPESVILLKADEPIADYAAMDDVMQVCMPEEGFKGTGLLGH
Method in brief: as §1

[5] = biological target: T4, USP5 (UniProt P45974)
T4 sequence (whole entry): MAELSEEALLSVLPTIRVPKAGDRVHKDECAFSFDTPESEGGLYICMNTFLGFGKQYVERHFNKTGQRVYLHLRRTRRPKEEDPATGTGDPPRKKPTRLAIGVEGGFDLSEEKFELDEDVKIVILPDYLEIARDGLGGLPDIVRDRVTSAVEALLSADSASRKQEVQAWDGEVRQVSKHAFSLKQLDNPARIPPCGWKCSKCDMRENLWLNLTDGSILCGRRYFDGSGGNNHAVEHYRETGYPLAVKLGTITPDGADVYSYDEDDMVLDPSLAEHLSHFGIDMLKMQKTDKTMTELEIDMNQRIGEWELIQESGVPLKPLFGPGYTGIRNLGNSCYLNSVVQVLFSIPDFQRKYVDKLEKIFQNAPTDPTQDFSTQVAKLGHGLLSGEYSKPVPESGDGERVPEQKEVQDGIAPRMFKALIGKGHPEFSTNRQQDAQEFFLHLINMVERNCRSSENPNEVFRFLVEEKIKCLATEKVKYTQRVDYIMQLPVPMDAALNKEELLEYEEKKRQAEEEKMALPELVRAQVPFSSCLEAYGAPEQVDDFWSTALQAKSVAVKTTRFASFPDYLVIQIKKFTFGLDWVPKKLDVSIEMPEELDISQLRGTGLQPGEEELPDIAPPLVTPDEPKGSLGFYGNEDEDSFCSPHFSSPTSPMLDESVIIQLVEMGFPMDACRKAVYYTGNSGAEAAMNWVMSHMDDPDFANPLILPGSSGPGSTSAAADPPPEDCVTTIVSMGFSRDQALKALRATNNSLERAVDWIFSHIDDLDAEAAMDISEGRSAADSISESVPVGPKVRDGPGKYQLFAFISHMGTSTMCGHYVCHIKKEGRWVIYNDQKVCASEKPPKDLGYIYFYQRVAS
Method in brief: as §1

[6] = biological target: USP54 (UniProt Q70EL1)
USP54, sequence (Q70EL1 whole entry): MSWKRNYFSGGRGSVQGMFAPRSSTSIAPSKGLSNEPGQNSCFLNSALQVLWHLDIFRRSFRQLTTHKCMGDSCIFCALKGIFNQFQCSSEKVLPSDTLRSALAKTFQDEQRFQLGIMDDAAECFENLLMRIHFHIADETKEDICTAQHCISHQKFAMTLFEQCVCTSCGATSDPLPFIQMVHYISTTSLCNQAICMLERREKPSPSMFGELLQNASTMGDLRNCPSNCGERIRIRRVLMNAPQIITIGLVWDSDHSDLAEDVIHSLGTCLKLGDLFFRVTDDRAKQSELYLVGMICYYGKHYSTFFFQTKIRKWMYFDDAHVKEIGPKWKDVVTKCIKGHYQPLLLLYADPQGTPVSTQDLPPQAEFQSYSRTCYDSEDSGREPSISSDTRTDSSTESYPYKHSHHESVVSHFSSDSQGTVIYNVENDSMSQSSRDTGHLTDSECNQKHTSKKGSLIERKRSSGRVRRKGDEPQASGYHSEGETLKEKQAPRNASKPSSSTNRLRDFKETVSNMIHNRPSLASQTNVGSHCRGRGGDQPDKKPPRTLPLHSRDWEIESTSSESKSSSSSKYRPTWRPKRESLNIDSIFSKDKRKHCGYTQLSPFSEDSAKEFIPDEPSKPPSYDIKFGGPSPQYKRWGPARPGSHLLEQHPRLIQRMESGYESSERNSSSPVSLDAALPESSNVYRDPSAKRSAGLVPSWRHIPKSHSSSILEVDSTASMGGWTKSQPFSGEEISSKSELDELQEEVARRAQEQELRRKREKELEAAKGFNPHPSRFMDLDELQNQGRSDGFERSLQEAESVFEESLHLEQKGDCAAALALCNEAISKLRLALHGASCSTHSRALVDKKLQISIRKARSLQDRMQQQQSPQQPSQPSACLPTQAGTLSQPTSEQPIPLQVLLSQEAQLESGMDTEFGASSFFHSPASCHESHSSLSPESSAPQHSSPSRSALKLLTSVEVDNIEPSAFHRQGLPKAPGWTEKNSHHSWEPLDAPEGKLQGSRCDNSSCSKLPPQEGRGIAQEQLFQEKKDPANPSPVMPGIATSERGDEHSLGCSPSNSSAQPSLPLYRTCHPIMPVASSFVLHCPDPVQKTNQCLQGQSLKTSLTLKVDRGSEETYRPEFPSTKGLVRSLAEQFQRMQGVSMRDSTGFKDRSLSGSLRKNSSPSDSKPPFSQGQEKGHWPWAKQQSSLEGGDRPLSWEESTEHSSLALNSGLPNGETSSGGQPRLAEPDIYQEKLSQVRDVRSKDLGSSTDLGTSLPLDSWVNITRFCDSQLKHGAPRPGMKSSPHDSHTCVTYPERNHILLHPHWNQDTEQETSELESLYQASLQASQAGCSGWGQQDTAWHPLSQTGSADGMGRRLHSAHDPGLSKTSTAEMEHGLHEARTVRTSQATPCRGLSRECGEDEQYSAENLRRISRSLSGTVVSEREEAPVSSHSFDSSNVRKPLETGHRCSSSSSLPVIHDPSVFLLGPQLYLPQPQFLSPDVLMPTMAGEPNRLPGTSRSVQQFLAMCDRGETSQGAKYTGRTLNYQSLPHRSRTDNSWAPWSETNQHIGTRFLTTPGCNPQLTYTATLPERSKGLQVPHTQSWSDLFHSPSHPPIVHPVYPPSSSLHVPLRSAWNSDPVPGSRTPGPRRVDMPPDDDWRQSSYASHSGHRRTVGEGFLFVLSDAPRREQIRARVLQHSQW
Method in brief: as §1

[7] = biological target: USP7 (UniProt Q93009)
USP7, sequence (Q93009 whole entry, looked up): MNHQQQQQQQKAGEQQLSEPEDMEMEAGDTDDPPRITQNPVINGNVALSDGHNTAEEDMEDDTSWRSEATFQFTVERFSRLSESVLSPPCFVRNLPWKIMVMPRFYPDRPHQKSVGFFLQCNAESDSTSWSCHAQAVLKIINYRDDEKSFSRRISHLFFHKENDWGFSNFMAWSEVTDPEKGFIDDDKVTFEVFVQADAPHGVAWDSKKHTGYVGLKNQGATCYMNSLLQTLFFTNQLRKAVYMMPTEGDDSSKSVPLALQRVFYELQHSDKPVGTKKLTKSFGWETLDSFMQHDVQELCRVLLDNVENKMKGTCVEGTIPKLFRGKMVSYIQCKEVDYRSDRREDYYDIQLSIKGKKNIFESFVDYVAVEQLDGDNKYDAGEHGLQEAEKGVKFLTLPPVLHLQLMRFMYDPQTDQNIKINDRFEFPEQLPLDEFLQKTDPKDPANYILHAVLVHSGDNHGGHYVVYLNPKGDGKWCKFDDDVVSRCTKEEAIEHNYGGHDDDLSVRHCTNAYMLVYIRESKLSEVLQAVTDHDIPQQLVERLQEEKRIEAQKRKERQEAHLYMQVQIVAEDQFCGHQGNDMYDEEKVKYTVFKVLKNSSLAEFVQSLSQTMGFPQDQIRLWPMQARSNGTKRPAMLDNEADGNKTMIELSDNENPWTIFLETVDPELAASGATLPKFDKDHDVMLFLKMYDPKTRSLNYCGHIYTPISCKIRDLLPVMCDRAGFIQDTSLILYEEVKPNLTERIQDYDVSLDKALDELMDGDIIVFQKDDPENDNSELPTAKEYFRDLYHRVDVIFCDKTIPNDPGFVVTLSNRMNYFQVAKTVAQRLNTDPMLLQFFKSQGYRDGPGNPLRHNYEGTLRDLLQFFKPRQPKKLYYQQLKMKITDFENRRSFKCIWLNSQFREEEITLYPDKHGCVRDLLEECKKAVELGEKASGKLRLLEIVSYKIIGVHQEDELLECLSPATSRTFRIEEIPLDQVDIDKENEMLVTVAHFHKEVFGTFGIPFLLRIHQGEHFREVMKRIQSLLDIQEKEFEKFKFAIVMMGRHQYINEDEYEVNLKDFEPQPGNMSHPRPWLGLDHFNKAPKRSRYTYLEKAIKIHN
Method in brief: as §1

[8] = biological target: T5, USP8 (UniProt P40818)
T5 sequence (whole entry): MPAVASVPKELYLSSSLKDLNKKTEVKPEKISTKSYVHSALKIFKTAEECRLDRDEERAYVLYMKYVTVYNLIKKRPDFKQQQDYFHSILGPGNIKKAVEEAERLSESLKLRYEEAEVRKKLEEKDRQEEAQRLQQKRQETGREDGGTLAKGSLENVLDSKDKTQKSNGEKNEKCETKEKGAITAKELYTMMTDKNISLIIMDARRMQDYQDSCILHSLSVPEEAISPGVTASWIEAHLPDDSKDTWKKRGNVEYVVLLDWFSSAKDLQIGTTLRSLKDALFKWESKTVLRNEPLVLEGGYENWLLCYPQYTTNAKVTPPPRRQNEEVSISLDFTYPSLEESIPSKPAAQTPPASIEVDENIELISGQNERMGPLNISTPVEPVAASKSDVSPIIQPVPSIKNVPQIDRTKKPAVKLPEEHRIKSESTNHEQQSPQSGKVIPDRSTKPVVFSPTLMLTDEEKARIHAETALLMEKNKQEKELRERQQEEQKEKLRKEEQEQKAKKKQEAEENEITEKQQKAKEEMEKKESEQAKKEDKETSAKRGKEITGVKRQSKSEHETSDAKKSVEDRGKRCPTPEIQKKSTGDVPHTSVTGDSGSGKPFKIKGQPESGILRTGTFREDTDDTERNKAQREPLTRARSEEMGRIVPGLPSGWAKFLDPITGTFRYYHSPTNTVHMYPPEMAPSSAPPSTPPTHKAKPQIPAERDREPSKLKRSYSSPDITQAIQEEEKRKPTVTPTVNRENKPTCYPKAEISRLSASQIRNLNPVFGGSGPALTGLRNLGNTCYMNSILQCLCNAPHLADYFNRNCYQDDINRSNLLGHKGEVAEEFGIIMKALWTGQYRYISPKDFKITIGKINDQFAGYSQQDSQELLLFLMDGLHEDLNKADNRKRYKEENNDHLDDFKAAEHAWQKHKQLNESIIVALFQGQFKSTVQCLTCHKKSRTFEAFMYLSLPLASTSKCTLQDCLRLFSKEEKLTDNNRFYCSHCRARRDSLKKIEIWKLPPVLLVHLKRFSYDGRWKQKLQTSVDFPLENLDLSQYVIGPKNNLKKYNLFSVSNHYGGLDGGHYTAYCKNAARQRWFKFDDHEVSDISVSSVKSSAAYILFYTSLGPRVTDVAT
Method in brief: as §1

[9] = biological target: USP9X (UniProt Q93008)
Method in brief: as §1

[10] = biological target: UniProt O00487
UniProt O00487, sequence (O00487 whole entry): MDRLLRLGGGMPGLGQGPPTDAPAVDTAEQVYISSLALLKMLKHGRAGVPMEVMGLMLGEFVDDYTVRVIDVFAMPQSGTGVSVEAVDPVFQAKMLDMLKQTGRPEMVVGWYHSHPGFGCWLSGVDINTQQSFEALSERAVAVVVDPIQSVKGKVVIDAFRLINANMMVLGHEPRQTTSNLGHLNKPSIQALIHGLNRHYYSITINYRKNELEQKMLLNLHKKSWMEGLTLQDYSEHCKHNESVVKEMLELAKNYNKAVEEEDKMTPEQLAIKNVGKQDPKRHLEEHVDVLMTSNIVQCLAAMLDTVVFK
Method in brief: as §1

Measured: log2 ratio of Biotin-Ahx-Ub-VS probe labelling

O=C(CCl)NCc1ccc2c(c1)OCO2
inactive: [1] 0.271 | [2] 0.12 | [3] 0.0619 | [4] -0.33 | [5] 0.376 | [6] 0.581 | [7] -0.297 | [8] -0.155 | [9] -0.147 | [10] -0.108

Cc1ncc2c(n1)CCN(C(=O)CCl)C2
inactive: [1] 0.492 | [2] -0.138 | [3] 0.296 | [4] -0.0668 | [5] -0.217 | [6] -0.303 | [7] -0.49 | [8] -0.102 | [9] -0.246 | [10] 0.0218
